# In the library only some 11% were active in any assay of this set; here they are far more common.
# G9a block – G9a (human) methyltransferase inhibition; G9a H3K9 monomethylation, AlphaScreen, 2 h; Q96KQ7; 350,000 tested, 8.8% active; Potency, µM (highest dose often 102 µM), for inactives: top-dose activity, negative = inhibition, hits mostly inhibitors; note: % is set by controls: 0 for no effect and ±100 for the full control effect; nearly all actives have a fitted effect of over 75% in size
# Target sequence (Q96KQ7 913-1193 limits assumed): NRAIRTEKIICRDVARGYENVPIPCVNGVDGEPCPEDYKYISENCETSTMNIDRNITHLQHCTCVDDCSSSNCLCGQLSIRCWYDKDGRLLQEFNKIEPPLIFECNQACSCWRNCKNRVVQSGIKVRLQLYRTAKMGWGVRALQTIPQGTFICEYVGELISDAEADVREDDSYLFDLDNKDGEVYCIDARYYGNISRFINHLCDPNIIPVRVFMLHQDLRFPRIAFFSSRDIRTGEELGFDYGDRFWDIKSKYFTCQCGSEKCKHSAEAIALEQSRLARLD
#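 Methyltransferase reactions run at room temperature for 2 h (20 nM enzyme, 500 nM biotin-H3K9 peptide, 20 uM SAM) after a 15 min compound preincubation; product detected by AlphaScreen beads and anti-H3K9me1 antibody.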
# L3MBTL1 block – blocks human L3MBTL1; 230,000 tested, 0.66% active; AID 485360; AlphaScreen L3MBTL1–H3K9me1 peptide binding; Potency, µM (series often up to 57.1 µM), inactives show at the highest dose activity, negative = inhibition, most hits filed as inhibitors; Q9Y468; note: % is set by controls: 0 for no effect and ±100 for the full control effect; nearly all actives have a fitted effect of over 60% in size
#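 Displacement of a biotinylated histone H3(1-15) peptide monomethylated at Lys9 (75 nM) from L3MBTL1 (50 nM) was measured by AlphaScreen after a 30 min room-temperature compound incubation; cefsulodin titration served as intraplate control.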
# HP1b chromo inh – HP1-beta chromodomain-methylated histone interaction inhibition. AlphaScreen HP1-beta / biotin-H3K9me3 peptide binding. P83916. Potency, µM (highest dose often 114 µM), for the others: top-dose activity change, negative = inhibition, actives largely listed as inhibitors. AID 540317. 390,000 tested, 0.56% active; note: nearly all actives have a fitted effect of over 70% in size
# Target sequence (P83916 whole entry, looked up): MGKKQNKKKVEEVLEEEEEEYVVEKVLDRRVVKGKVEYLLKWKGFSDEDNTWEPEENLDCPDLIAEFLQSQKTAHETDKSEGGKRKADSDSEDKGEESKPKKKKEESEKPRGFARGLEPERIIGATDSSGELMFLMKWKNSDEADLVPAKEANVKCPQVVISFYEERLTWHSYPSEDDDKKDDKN
#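 Compound inhibition of the preformed complex between 50 nM HP1-beta and 50 nM biotinylated H3K9me3 peptide was read by AlphaScreen. Buffer was PBS pH 7.4 with 0.01% Tween-20. Incubations ran 30 min at room temperature, with 10 ug/mL donor/acceptor beads.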
# BAZ2B block – inhibitors of human BAZ2B bromodomain; Q9UIF8; AlphaScreen BAZ2B-H3K14Ac peptide displacement; Potency, µM (series often up to 114 µM), for inactives: at the top dose activity change, negative = inhibition, usual class: inhibitors; 360,000 tested, 4.4% active; AID 504333; note: % is set by controls: 0 for no effect and ±100 for the full control effect; nearly all actives have a fitted effect of over 60% in size
#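 Protein-peptide AlphaScreen: BAZ2B 50 nM, b-H3K14Ac 50 nM, 1x PBS pH 7.4 + 0.01% Tween-20. Preincubation 30 min RT; cpd 30 min RT (top 110 uM); beads 20 min RT, light-protected.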
# JMJD2A Tudor inh – blocks the human JMJD2A Tudor domain. 390,000 tested, 4.4% active. O75164. AlphaScreen JMJD2A-Tudor / H3K4me3 peptide binding. Potency, µM (series often up to 114 µM), inactives show at the top dose activity change, negative = inhibition, most hits filed as inhibitors; note: % is set by controls: 0 for no effect and ±100 for the full control effect; nearly all actives have a fitted effect of over 50% in size
# Numbers without * were called inactive; ? = inconclusive; · = no result shown; ! = not confirmed by another sample; [ ] = dose if it differs, or a comment. Calls come from the whole dose curve; as a rule, active = well fitted inhibition curve with a large enough effect; inconclusive = small, poorly fitted or top-dose-only effect; inactive = no such curve, though single readings can be large or run the other way. Potency is the fitted concentration of half-maximal effect.
SMILES,G9a block,L3MBTL1 block,HP1b chromo inh,BAZ2B block,JMJD2A Tudor inh
CC1=C(/C=C/C(C)=C/C=C/C(C)=C/C(=O)Nc2ccc(O)cc2)C(C)(C)CCC1,13µM*!,-4%,?,-31%,50µM*
CCn1c(=O)c2cc(C(=O)NCCCN3CCN(C)CC3)sc2c2ccccc21,-45%[59 µM],·,23%,-8%,-9%
O=C(NCc1ccccc1)c1ccc(CSc2nc3cccnc3n2Cc2cccc(F)c2)cc1,-22%[59 µM],·,30%,-2%,-7%
O=C1CSC(=S)N1N=Cc1ccc(Cl)s1,·,·,?,·,28µM*
COc1ccc(CC(=O)Nc2cc(NC(=O)Cc3ccc(OC)c(OC)c3)cc(C(=O)O)c2)cc1OC,·,9%,17%,?,-18%
O=C(O)CCc1ccc(-c2ccc(Br)cc2)o1,16µM*,-2%,-36%,-36%,56µM*
CCC(=O)c1ccc(OCC(=O)O)c(OC)c1,79µM*,-16%,49%,1%,0%
CCOC(=O)N1CCc2c(sc(N)c2C#N)C1,20µM*,-7%,20%,-25%,-20%
O=C1C(=O)N(Cc2cccs2)c2ccccc21,-3%,-6%,-4%,-28%,-22%
COc1ccccc1C(=O)NC(=S)Nc1ccc(N2CCCC2)cc1,45µM*,-1%,?,1%,?
Cc1ccc(C2c3[nH]c4ccccc4c3CCN2C(=O)CCc2ccccc2)cc1 (configuration not stated),-31%[59 µM],·,0%[57 µM],?,?
COc1ccc(-c2cc3ccccc3n2CC(O)Cn2nc(C)cc2C)cc1 (configuration not stated),-12%[12.7 µM],-11%,11%,-11%,-31%
Cc1c(-c2ccccc2)[n+](=O)c2c(n1[O-])CCCC2,17%,2%,26%,1%,6%
O=C1OC2(CCCCC2)OC(=O)C1=CNc1ccc2c(c1)OCO2,8%[59 µM],18%,20%,9%,-10%
O=C1NC(c2cccc([N+](=O)[O-])c2)=CCN1c1ccccc1O,19µM*,-13%,13%[57 µM],-21%,-12%
O=C(Nc1ccccn1)c1cccs1,-3%[59 µM],·,?,15%,?
Cc1nc2c(-c3ccc(F)cc3)c(C)[nH]n2c(=O)c1Cl,50µM*,6%,31%,-2%,-15%
CN(C)S(=O)(=O)c1ccc(NC(=S)NC(=O)c2ccc(Br)o2)cc1,56µM*,·,·,-15%,·
O=[N+]([O-])c1cccc(-c2ccc(C(=S)N3CCN(c4ccccc4)CC3)o2)c1,3.5µM*,-3%,?,?,?
O=C(CSc1ccsc1[N+](=O)[O-])Nc1cc(F)ccc1F,35µM*,40µM*,?,20µM*,45µM*
CC=Cc1cc(OC)c2c(c1)C(C)C(c1ccc(O)c(OC)c1)O2 (configuration not stated),·,·,-20%,·,?
CCN1c2ccccc2-c2nc(SCC(=O)Nc3c(C)cc(C)cc3C)ncc2S1(=O)=O,1%[59 µM],·,2%,4%,-5%
COc1ccc2sc(N(CCN(C)C)C(=O)c3cc(Cl)sc3Cl)nc2c1,?,·,7%,·,-34%
Nc1ccc(O)cc1C(=O)OCC(=O)c1ccc(C2CCCCC2)cc1,45µM*,-15%,?,40µM*,?
S=c1[nH]nc(-c2ccc3ccccc3n2)n1-c1ccccc1Cl,?,-11%,-6%[57 µM],3%,?
SMILES,G9a block,L3MBTL1 block,HP1b chromo inh,BAZ2B block,JMJD2A Tudor inh
CCOc1ccccc1C1NC(=O)CCC1[N+](=O)[O-] (configuration not stated),-7%,2%,4%,-3%,-18%
CCC(C)NC(=O)Cn1ccc2cc(S(=O)(=O)N3CCCCC3)ccc21 (configuration not stated),-11%[59 µM],·,30%,5%,-11%
Cc1sc(C(C2C(=O)CC(C)(C)CC2=O)C2C(=O)CC(C)(C)CC2=O)cc1[N+](=O)[O-],7.9µM*,-22%,-9%,56µM*,28µM*
O=S(=O)(NCc1ccccn1)C(F)(F)F,·,-17%,36%,50µM*,5µM*
CCc1n[nH]c(=S)n1/N=C/c1cc(Br)c(O)c(OC)c1,7.9µM*,-5%,29%,-18%,5.6µM*
CC(C)NC[C@@H](O)c1ccc(O)c(O)c1,18µM*!,?,?,?,45µM*
O=C(COC(=O)c1cnc(Cl)c(Cl)c1)Nc1ccc(S(=O)(=O)N2CCCC2)cc1,-6%,8%,4%,0%,-15%
C(=N\N1CCN(C2c3ccccc3-c3ccccc32)CC1)/c1cccs1,41%[0.501 µM],-8%,-26%,?,?
COc1cnc(-c2ccccn2)nc1Sc1c(Cl)cccc1Cl,6%[12.7 µM],-20%,19%,-7%,-40%
COc1cc(/C=C2\SC(=S)N(NC(=O)c3ccncc3)C2=O)ccc1O,45µM*,-26%,-27%,?,-9%
COC(=O)c1cc(NC2(c3ccccc3)C(=O)c3ccccc3C2=O)cc(C(=O)OC)c1,-36%[59 µM],·,20%,-27%,-31%
CC(=O)Nc1cccc(NC(=O)c2c(-c3ccccc3)c(-c3ccccc3)nn(C)c2=O)c1,-1%[59 µM],·,21%,-10%,-18%
O=Cc1ccc(-c2ccccc2OC(F)(F)F)o1,18%,·,21%,-2%,3%
O=S(=O)(c1cccs1)N1CCN(c2ccc(O)cc2)CC1,35µM*,-28%,-15%,-29%,-24%
Cc1ccc(-n2cc3c(c2-c2ccccc2Br)c(=O)n(C)c(=O)n3C)cc1N,?,·,-7%,50µM*,?
CCc1ccc2occ(CC(=O)Nc3ccc(OC)c(Cl)c3)c2c1,-4%[59 µM],·,45%,-10%,3%
COc1ccc(NC(C)=O)cc1S(=O)(=O)Nc1ccccc1C(=O)NCCc1ccccc1,3%,·,9%,-25%,-3%
CCC(=O)Nc1ccc(C(=O)CSc2nc3ccc(C)cc3[nH]2)cc1,28µM*,-17%,9%,2%,-7%
CCCCN=C1NN=C(c2ccc(C)c(C)c2)CS1,32µM*,·,?,-36%,-21%[11.4 µM]
CCOc1cc(C(c2c(C)[nH]n(-c3ccccc3)c2=O)c2c(C)[nH]n(-c3ccccc3)c2=O)ccc1O,?,·,?,11µM*,50µM*
Cc1ccc2cc(C3CC(c4ccco4)=NN3S(=O)(=O)c3ccccc3)c(Cl)nc2c1 (configuration not stated),50µM*,-3%,18%,-38%,-23%
O=C(NC1CCCCCC1)C1CCN(C(=O)N2CCOc3ccccc32)CC1,6%[59 µM],·,39%,2%,-5%
COc1ccc(Nc2cc(C(=O)NCc3ccccc3)c3ccccc3n2)cc1OC,3%[59 µM],·,7%,·,-14%
CC(C)c1ccc(Nc2ncnc3c2c(-c2ccccc2)cn3-c2ccccc2)cc1,-5%[59 µM],·,56%,1%,-12%
